Assay results from PubChem BioAssay (EPA / NIEHS).
Values joined by “and” are separate entries in the source; they are usually repeats but may differ in a detail not shown here. Identical values can stand only once. Records with an inconclusive call do not appear. Some compounds were tested as several samples or in several runs, with calls that do not always agree. Active and inactive are the calls of the source. How the source made its calls: active means hit-call score of the fitted dose curve at least 0.9, where 1 is the maximum; inconclusive means response in the unintended direction; inactive means score below 0.9.

How the values were obtained:
[1] = target: human CYP4F12, CYP4F12 (gene 66002) (UniProt Q9HCS2); assay: NVS_ADME_hCYP4F12: NovaScreen (NVS) CYP450-related Enzyme Activity (ADME) Assay for human CYP4F12 (AID 2283111)
Procedure, shortened: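 Cell-free fluorescence assay of recombinant human CYP4F12 activity on a specific substrate, read 0.5 h after dosing. Primary screen in duplicate at 10 uM, then concentration series for actives; loss of signal fitted against acetonitrile negative control.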

[2] = target: human Acetylcholinesterase (AChE), ACHE (gene 43) (UniProt P22303); assay: NVS_ENZ_hAChE: NovaScreen (NVS) Enzymatic Assay for human Acetylcholinesterase (AChE) (AID 2283129)
Sequence of human Acetylcholinesterase (AChE), ACHE (gene 43) (P22303 whole entry, looked up): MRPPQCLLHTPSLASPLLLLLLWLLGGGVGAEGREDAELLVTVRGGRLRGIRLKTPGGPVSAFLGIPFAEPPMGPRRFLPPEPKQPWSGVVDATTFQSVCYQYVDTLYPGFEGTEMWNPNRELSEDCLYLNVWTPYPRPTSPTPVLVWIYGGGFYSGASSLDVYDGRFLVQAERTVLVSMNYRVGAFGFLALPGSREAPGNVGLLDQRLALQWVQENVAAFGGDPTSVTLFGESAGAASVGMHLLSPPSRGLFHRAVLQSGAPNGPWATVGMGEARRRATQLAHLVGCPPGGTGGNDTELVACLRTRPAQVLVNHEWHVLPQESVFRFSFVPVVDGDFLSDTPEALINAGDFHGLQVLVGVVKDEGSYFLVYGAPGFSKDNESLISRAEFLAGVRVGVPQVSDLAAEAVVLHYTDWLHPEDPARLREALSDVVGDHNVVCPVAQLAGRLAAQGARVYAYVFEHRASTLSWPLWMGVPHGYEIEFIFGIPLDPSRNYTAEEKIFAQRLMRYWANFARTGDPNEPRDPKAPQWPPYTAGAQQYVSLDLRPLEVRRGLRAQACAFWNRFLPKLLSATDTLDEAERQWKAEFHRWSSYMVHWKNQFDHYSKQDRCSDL
Procedure, shortened: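 Cell-free colorimetric enzyme-activity assay; compounds read 0.33 hour after dosing, loss of signal vs DMSO baseline. Primary screen in duplicate at 25 uM single concentration, with active compounds retested in concentration series.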

[3] = target: human AMP-activated Protein Kinase, alpha 1 (AMPKa1), PRKAA1 (gene 5562) (UniProt Q13131); assay: NVS_ENZ_hAMPKa1: NovaScreen (NVS) Enzymatic Assay for human AMP-activated Protein Kinase, alpha 1 (AMPKa1) (AID 2283130)
Sequence of human AMP-activated Protein Kinase, alpha 1 (AMPKa1), PRKAA1 (gene 5562) (Q13131 whole entry, looked up): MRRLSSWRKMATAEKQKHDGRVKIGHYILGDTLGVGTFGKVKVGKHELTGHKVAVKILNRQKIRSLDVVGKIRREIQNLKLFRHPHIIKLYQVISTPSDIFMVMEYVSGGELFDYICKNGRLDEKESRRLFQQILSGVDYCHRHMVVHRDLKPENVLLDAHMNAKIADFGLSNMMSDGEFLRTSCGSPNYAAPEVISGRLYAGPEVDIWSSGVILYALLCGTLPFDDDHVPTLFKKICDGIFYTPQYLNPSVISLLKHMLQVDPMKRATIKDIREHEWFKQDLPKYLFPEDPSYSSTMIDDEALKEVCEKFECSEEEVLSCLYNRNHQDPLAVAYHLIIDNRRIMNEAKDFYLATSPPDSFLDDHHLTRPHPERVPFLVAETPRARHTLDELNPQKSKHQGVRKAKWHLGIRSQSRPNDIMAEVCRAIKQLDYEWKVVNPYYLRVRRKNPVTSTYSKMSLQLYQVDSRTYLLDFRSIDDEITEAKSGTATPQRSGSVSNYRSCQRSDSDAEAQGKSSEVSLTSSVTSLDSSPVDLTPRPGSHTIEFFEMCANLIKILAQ
Procedure, shortened: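 Recombinant human AMPKα1 activity was measured cell-free by fluorescent substrate conversion with electrophoretic mobility-shift separation, 1 h after dosing. Duplicate single-point screening was at 25 uM; actives (≥30% inhibition) were retested in concentration-response up to 50 uM.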

[4] = target: human Caspase 2 (CASP2), CASP2 (gene 835) (UniProt P42575); assay: NVS_ENZ_hCASP2: NovaScreen (NVS) Enzymatic Assay for human Caspase 2 (CASP2) (AID 2283135)
Sequence of human Caspase 2 (CASP2), CASP2 (gene 835) (P42575 whole entry, looked up): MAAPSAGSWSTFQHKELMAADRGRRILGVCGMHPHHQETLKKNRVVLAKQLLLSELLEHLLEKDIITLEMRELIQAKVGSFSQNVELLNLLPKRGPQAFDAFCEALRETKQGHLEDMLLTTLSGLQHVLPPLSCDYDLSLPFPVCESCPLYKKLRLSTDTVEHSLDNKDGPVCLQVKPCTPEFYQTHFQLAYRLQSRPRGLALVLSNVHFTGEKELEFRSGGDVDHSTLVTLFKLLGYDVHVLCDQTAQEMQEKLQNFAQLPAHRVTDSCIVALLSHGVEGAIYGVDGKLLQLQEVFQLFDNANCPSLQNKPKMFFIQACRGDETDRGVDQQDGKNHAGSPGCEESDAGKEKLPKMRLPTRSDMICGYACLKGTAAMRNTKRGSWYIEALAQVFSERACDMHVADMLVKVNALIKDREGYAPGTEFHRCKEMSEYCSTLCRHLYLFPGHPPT
Procedure, shortened: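 E. coli-expressed enzyme in a cell-free protease assay, fluorescence read 1 h after dosing. Compounds at 25 uM in duplicate, with concentration-response up to 50 uM for hits; loss of signal against DMSO baseline.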

[5] = target: human Fibroblast Growth Factor Receptor 1 (FGFR1), FGFR1 (gene 2260) (UniProt P11362); assay: NVS_ENZ_hFGFR1: NovaScreen (NVS) Enzymatic Assay for human Fibroblast Growth Factor Receptor 1 (FGFR1) (AID 2283159);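 further: hits lower the signal so potencies describe inhibitors of the kinase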
Sequence of human Fibroblast Growth Factor Receptor 1 (FGFR1), FGFR1 (gene 2260) (P11362 whole entry, looked up): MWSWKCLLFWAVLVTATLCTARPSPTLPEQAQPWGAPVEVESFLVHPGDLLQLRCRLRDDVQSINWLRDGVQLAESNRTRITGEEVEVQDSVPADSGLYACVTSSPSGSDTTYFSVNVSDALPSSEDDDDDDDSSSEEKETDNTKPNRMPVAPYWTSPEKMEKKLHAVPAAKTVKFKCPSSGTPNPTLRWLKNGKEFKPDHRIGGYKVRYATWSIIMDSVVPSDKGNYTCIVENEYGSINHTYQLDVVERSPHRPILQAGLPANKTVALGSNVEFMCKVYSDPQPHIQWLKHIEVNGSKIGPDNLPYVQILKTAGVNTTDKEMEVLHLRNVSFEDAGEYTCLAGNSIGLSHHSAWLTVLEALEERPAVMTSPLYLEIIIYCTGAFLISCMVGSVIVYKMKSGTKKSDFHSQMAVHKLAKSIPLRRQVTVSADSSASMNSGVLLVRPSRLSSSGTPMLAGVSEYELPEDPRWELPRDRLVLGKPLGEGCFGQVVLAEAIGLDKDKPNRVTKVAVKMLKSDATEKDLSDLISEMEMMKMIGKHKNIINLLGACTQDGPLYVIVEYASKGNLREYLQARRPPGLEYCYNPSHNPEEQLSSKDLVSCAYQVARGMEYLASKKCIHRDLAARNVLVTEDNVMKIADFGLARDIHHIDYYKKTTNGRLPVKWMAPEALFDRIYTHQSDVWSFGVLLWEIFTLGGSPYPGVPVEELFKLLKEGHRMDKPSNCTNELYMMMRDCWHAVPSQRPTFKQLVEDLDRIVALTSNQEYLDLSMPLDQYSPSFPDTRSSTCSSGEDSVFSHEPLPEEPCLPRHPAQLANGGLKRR
Procedure, shortened: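 Cell-free recombinant kinase with fluorescent substrate, product separated by electrophoretic mobility shift; read 1 hour after dosing, loss of signal relative to DMSO. Initial screen in duplicate at 25 uM, actives followed in concentration series.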

[6] = target: Protein deacetylase HDAC6 (Homo sapiens) (UniProt Q9UBN7); assay: NVS_ENZ_hHDAC6: NovaScreen (NVS) Enzymatic Assay for human Histone Deacetylase 6 (HDAC6) (AID 2283164)
Procedure, shortened: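 Recombinant human HDAC6 with fluorescent substrate, 1 h; product separated from substrate by electrophoretic mobility shift. Primary screen in duplicate at 25 uM; actives retested singly in concentration-response up to 50 uM, fitted relative to DMSO.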

[7] = target: human IkappaB Kinase alpha (IKKa), CHUK (gene 1147) (UniProt O15111); assay: NVS_ENZ_hIKKa: NovaScreen (NVS) Enzymatic Assay for human IkappaB Kinase alpha (IKKa) (AID 2283167)
Procedure, shortened: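 Cell-free recombinant human IKKa with fluorescent substrate, product separated by electrophoretic mobility shift; read 1 hour after dosing. Primary screen duplicate at 25 uM, actives then concentration-response up to 50 uM; loss of signal relative to DMSO.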

[8] = target: human Mitogen-Activated Protein Kinase 1 (MAPK 1), MAPK1 (gene 5594) (UniProt P28482); assay: NVS_ENZ_hMAPK1: NovaScreen (NVS) Enzymatic Assay for human Mitogen-Activated Protein Kinase 1 (MAPK 1) (AID 2283175)
Sequence of human Mitogen-Activated Protein Kinase 1 (MAPK 1), MAPK1 (gene 5594) (P28482 whole entry, looked up): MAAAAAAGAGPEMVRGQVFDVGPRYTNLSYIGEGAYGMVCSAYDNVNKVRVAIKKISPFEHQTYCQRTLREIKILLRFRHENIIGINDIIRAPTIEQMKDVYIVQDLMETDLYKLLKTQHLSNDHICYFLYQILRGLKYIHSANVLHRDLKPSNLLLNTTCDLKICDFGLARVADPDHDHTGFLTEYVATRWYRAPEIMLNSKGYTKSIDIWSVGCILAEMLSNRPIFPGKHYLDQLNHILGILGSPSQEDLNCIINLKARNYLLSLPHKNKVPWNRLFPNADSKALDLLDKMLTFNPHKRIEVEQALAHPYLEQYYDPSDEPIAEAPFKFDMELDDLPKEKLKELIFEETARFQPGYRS
Procedure, shortened: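 Cell-free recombinant human MAPK1 enzymatic assay, fluorescence/electrophoretic mobility shift read at 1 h; loss of signal vs DMSO. Primary screen in duplicate at 25 uM; actives (e.g. ≥30% inhibition) run as concentration-response up to 50 uM.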

[9] = target: human Matrix Metalloproteinase-1 (MMP1), MMP1 (gene 4312) (UniProt P03956); assay: NVS_ENZ_hMMP1: NovaScreen (NVS) Enzymatic Assay for human Matrix Metalloproteinase-1 (MMP1) (AID 2283181)
Procedure, shortened: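 Human MMP1 enzyme activity measured by fluorescence 1 h after dosing, cell-free, with a specific substrate. Screened in duplicate at 25 uM; hits (e.g. 30% inhibition) run in concentration-response up to 50 uM; loss of signal versus DMSO.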

[10] = target: human p21 Activated Kinase 4 (PAK4), PAK4 (gene 10298) (UniProt O96013); assay: NVS_ENZ_hPAK4: NovaScreen (NVS) Enzymatic Assay for human p21 Activated Kinase 4 (PAK4) (AID 2283189)
Sequence of human p21 Activated Kinase 4 (PAK4), PAK4 (gene 10298) (O96013 whole entry, looked up): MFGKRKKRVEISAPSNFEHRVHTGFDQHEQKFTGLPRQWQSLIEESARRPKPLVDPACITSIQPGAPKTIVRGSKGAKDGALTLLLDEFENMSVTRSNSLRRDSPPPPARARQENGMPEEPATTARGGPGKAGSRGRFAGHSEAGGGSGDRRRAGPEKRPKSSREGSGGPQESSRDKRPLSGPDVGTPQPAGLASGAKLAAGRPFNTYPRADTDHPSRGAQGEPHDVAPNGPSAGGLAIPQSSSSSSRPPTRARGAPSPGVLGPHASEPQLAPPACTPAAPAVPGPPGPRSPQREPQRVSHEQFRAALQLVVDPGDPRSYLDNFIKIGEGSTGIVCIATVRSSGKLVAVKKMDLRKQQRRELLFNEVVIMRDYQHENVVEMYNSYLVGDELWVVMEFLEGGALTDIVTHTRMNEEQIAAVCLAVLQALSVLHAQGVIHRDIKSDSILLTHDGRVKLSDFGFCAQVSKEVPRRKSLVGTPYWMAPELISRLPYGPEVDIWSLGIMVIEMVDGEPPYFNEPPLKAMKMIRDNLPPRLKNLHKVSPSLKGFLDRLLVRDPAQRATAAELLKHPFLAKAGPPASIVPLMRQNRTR
Procedure, shortened: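 Cell-free recombinant human PAK4 activity assay; fluorescent substrate and product separated by electrophoretic mobility shift, read 1 h after dosing. Initially tested in duplicate at 25 uM, relative to DMSO baseline.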

[11] = target: human Phosphatase and Tensin Homolog (PTEN), PTEN (gene 5728) (UniProt P60484); assay: NVS_ENZ_hPTEN: NovaScreen (NVS) Enzymatic Assay for human Phosphatase and Tensin Homolog (PTEN) (AID 2283203)
Sequence of human Phosphatase and Tensin Homolog (PTEN), PTEN (gene 5728) (P60484 whole entry, looked up): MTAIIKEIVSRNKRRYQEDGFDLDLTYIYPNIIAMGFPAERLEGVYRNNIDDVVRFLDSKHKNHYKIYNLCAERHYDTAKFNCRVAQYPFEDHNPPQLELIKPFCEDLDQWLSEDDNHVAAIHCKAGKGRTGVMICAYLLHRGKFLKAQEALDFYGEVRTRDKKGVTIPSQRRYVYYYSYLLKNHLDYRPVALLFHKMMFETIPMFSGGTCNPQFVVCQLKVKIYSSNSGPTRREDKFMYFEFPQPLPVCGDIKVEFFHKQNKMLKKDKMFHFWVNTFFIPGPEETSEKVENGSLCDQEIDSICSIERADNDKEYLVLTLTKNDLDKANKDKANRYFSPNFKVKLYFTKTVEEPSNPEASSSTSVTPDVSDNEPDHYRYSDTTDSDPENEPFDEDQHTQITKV
Procedure, shortened: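 Cell-free recombinant human PTEN with fluorescent substrate; product separated by electrophoretic mobility shift and read by fluorescence 1 h after dosing. Primary screen in duplicate at 25 uM, actives followed in concentration series versus DMSO.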

[12] = target: human Protein Tyrosine Phosphatase Non-receptor Type 2 (PTPN2), PTPN2 (gene 5771) (UniProt P17706); assay: NVS_ENZ_hPTPN2: NovaScreen (NVS) Enzymatic Assay for human Protein Tyrosine Phosphatase Non-receptor Type 2 (PTPN2) (AID 2283207)
Procedure, shortened: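 Cell-free recombinant enzyme with fluorescent substrate, product separated by electrophoretic mobility shift; read 1 h after dosing. Primary screen single concentration (25 uM) in duplicate; actives followed in concentration series; loss of signal versus DMSO.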

[13] = target: human Raf-1 Proto-Oncogene, serine/threonine Kinase (RAF1), RAF1 (gene 5894) (UniProt P04049); assay: NVS_ENZ_hRAF1: NovaScreen (NVS) Enzymatic Assay for human Raf-1 Proto-Oncogene, serine/threonine Kinase (RAF1) (AID 2283216)
Procedure, shortened: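 Cell-free recombinant kinase with specific fluorescent substrate, product separated by electrophoretic mobility shift; read 1 h after dosing. Primary screen at 25 uM in duplicate; hits then run in concentration-response up to 50 uM, fitted as loss of signal versus DMSO.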

[14] = target: human Tyrosine Protein Kinase Receptor Tie-2 (Tie2), TEK (gene 7010) (UniProt Q02763); assay: NVS_ENZ_hTie2: NovaScreen (NVS) Enzymatic Assay for human Tyrosine Protein Kinase Receptor Tie-2 (Tie2) (AID 2283225)
Sequence of human Tyrosine Protein Kinase Receptor Tie-2 (Tie2), TEK (gene 7010) (Q02763 whole entry, looked up): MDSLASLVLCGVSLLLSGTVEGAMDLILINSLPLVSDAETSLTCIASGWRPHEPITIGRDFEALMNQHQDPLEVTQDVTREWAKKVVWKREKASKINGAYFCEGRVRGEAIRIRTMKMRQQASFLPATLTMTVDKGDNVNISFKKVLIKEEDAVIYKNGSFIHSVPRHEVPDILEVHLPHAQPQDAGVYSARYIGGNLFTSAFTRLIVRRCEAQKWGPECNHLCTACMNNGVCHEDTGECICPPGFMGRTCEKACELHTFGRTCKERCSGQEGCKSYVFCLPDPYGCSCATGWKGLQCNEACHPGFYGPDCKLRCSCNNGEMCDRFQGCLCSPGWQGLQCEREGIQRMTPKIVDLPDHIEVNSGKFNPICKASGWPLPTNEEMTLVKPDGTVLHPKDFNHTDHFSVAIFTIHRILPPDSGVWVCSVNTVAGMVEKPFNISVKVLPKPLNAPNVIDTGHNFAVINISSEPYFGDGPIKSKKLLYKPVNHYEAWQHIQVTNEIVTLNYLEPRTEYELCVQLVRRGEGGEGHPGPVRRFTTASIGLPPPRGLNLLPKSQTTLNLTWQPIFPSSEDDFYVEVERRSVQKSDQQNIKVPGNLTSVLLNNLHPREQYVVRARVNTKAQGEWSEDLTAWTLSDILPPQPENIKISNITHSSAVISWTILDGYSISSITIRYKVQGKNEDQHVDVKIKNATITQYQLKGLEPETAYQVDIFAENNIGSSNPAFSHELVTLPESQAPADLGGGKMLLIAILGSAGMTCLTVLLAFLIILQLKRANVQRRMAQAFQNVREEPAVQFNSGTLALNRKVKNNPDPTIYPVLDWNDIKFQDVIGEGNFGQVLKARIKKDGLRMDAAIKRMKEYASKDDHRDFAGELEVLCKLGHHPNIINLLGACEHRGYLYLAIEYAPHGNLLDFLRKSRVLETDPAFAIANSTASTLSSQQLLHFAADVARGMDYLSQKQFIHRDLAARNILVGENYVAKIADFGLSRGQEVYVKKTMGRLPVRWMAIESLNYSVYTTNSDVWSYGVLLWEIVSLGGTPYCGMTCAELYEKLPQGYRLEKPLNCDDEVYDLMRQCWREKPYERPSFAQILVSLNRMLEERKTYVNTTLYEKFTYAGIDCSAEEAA
Procedure, shortened: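 Recombinant human Tie2 kinase activity was read cell-free by fluorescence with electrophoretic mobility shift, 1 hour after dosing. The screen used 25 uM in duplicate, then concentration-response up to 50 uM. Signal loss was scored against DMSO.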

[15] = target: rat Adenylate Cyclase, Forskolin Stimulated, Adcy5 (gene 64532) (UniProt Q04400); assay: NVS_ENZ_rACFSKBinding: NovaScreen (NVS) Enzymatic Assay for rat Adenylate Cyclase, Forskolin Stimulated (AID 2283232)
Procedure, shortened: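 Rat forebrain membrane preparation, cell-free, read 1 h after dosing by filter-based scintillation counting. Primary screen in duplicate at 25 uM; actives (e.g. ≥30% inhibition) rerun in concentration-response up to 50 uM; fit versus DMSO.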

[16] = target: rat Acetylcholinesterase (AChE), Ache (gene 83817) (UniProt P37136); assay: NVS_ENZ_rAChE: NovaScreen (NVS) Enzymatic Assay for rat Acetylcholinesterase (AChE) (AID 2283233)
Procedure, shortened: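 Rat brain membrane acetylcholinesterase activity measured colorimetrically 0.33 h after compound addition, loss of signal relative to DMSO. Primary screen in duplicate at 25 uM; actives re-run as concentration-response with 50 uM top concentration.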

[17] = target: rat Monoamine Oxidase, MAO-B, Peripheral (MAOBP), Maob (gene 25750) (UniProt P19643); assay: NVS_ENZ_rMAOBP: NovaScreen (NVS) Enzymatic Assay for rat Monoamine Oxidase, MAO-B, Peripheral (MAOBP) (AID 2283242)
[18] = target: rat Corticotropin Releasing Factor Receptor (CRF), Crhr1 (gene 58959) (UniProt P35353); assay: NVS_GPCR_rCRF: NovaScreen (NVS) G Protein-Coupled Receptor Assay for rat Corticotropin Releasing Factor Receptor (CRF) (AID 2283300)
Procedure, shortened: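 Rat cortical membranes used as receptor source in a radioligand competitive displacement binding assay; scintillation read 2 h after dosing. Primary screen run in duplicate at 25 uM; loss of signal versus DMSO baseline indicates binding.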

[19] = target: human Neonicotinoid receptor (NNR), CHRNA2 (gene 1135) (UniProt Q15822); assay: NVS_LGIC_hNNR_NBungSens: NovaScreen (NVS) Ligand-Gated Ion Channel Assay for human Neonicotinoid receptor (NNR) (AID 2283313)
Procedure, shortened: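 Radioligand displacement on human neuroblastoma membranes, 2 h, filter-based scintillation counting. Primary screen in duplicate at 25 uM; chemicals passing threshold (e.g. 30% inhibition) run singleton concentration-response to 50 uM; loss of binding fitted versus DMSO.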

[20] = target: Norway rat Vesicular Monoamine Transporter (VMAT2), neurotransmitter transporter, Slc18a2 (gene 25549) (UniProt Q01827); assay: NVS_TR_rVMAT2: NovaScreen (NVS) Transporter Assay for Norway rat Vesicular Monoamine Transporter (VMAT2), neurotransmitter transporter (AID 2283376);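 further: actives lower the bound radioligand signal below the DMSO level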
Procedure, shortened: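 Radioligand displacement binding on rat forebrain tissue preparation, filter-based scintillation read-out 1 hour after dosing. Primary screen in duplicate at 25 uM, then concentration series for actives; loss of signal versus DMSO.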

Measured: AC50

S=C(S)NCCNC(=S)S.[Mn+2].[S-]C([S-])=NCCN=C([S-])[S-].[Zn+2]
inactive: [1] | [2] | [4] | [7] | [9] | [13] | [15] | [16] | [17] | [19]
active: [3] 1.87 µM and 1.32 µM and 2.26 µM | [5] 9.75 µM and 926 nM and 5.66 µM | [6] 233 nM and 815 nM | [7] 18.2 µM | [8] 7.49 µM and 1.15 µM | [10] 5.61 µM and 263 nM | [11] 3.14 µM and 80.5 nM and 274 nM | [12] 898 nM and 519 nM | [14] 9.01 µM and 2.11 µM and 12.8 µM | [18] 25 µM

CCCCCCC(CCCCCCCCCCC(=O)OCC(COC(C)=O)OC(C)=O)OC(C)=O (stereo not given)
inactive: [2]

O=C(c1ccc(OCCN2CCCCC2)cc1)c1c(-c2ccc(O)cc2)sc2cc(O)ccc12
inactive: [10]
active: [2] 10.3 nM | [3] 18.9 µM | [5] 36.2 µM | [14] 31 µM | [17] 10.8 µM | [19] 16.7 µM | [20] 563 nM

c1ccc2c(c1)-c1cccc3c1c-2cc1ccccc13
inactive: [2]
